Reference: PubChem BioAssay AID1347147 (National Center for Advancing Translational Sciences (NCATS), 2019)
Results filed as inconclusive are left out. A call without a number means that no potency is given here. The source made the active and inactive calls. Calls follow the shape of the dose curve; as a rule, active = well fitted inhibition curve with a large enough effect; inconclusive = small, poorly fitted or top-dose-only effect; inactive = no such curve, though single readings can be large or run the other way.

Target: N-terminal Xaa-Pro-Lys N-methyltransferase 1 (Homo sapiens) (UniProt Q9BV86)
Sequence (Q9BV86 whole entry, looked up): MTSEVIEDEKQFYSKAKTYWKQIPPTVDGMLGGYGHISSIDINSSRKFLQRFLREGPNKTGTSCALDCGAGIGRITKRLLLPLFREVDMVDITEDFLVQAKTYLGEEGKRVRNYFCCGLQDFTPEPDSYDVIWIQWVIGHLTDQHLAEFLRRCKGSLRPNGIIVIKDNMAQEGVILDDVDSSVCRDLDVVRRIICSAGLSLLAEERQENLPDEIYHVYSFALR
Experiment: qHTS Assay for Inhibitors of N-terminal methyltransferase 1 (NTMT1): MTaseGlo Confirmatory Screen, Round 2
Conditions: NTMT1 enzyme, MTase-Glo SAH luminescence; series mostly up to 57.4 µM
Outline: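 NTMT1 (125 nM) with 100 µM SAM was preincubated ~15 min with compound, then 1 µM SPKRIA peptide was added for 30 min at RT. SAH was detected by MTase-Glo luminescence, normalized to no-enzyme and DMSO controls, and fitted to a 4-parameter Hill equation.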
Potency is read from the fitted curve at half-maximal effect.

SMILES	Potency
CC(C)NCC(O)c1ccc(O)c(O)c1 (configuration not stated)	inactive
OC[C@H]1O[C@@H](n2cnc3cncnc32)[C@H](O)[C@@H]1O	5.62 µM (active)
Cc1ccccc1CNc1ncnc2c1ncn2[C@@H]1O[C@H](CO)[C@@H](O)[C@H]1O	inactive
C[C@](Cc1ccc(O)c(O)c1)(NN)C(=O)O	inactive
CCC(CC)n1ccc2c(C(=O)NCc3c(C)cc(C)[nH]c3=O)cc(C#N)cc21	inactive
OC[C@H]1O[C@@H](n2cnc3c(NCc4ccco4)ncnc32)[C@H](O)[C@@H]1O	inactive
N#C/C(=C\c1ccc(O)c(O)c1)C(=O)Nc1ccccc1	inactive
Cc1cccc(C2CN(C)CCc3c2cc(O)c(O)c3Cl)c1 (configuration not stated)	inactive
Cc1cc2c(cc1Cl)N(C(=O)Nc1ccc(Oc3cccnc3C)nc1)CC2	inactive
Nc1ccnc2c1ncn2[C@@H]1O[C@H](CO)[C@@H](O)[C@H]1O	10 µM (active)
NS(=O)(=O)c1cccc2c1c([N+](=O)[O-])cc1nc(O)c(O)nc12	inactive
COc1cc2nc(N3CCCN(C)CC3)nc(NC3CCNCC3)c2cc1OC	inactive
CC(C)=CCNc1ncnc2c1ncn2[C@@H]1O[C@H](CO)[C@@H](O)[C@H]1O	inactive
Nc1ncnc2c1ncn2[C@H]1O[C@@H](CNS(=O)(=O)NC(=O)c2cccc(-c3noc(-c4ccccc4F)n3)c2)[C@H](O)[C@@H]1O	2 µM (active)
CCN(CC)C(=S)SSC(=S)N(CC)CC	inactive
CN(C)CCCN1c2ccccc2Sc2ccc(C(F)(F)F)cc21	inactive
OCC1OC(n2cnc3c(NCc4ccco4)ncnc32)C(O)C1O (configuration not stated)	inactive
